For some of these results: Results with a measured potency or affinity are listed apart.
What was measured:
Design in all cases: scale not given: direction of the effect not stated beside the values
[1] = molecular target: Protein translocase subunit SecA (Escherichia coli (strain K12)) (UniProt P10408); assay: Assay to Identify E. coli SecA ATPase Inhibitors; type: functional; details: 30 µM
[2] = molecular target: T1, Ubiquitin-activating enzyme e1, putative (Leishmania donovani (strain BPK282A1)) (UniProt E9BSI1); assay: Leishmania donovani Ubiquitin Activating Enzyme (LdE1); type: functional; details: 30 µM
T1 sequence (whole entry): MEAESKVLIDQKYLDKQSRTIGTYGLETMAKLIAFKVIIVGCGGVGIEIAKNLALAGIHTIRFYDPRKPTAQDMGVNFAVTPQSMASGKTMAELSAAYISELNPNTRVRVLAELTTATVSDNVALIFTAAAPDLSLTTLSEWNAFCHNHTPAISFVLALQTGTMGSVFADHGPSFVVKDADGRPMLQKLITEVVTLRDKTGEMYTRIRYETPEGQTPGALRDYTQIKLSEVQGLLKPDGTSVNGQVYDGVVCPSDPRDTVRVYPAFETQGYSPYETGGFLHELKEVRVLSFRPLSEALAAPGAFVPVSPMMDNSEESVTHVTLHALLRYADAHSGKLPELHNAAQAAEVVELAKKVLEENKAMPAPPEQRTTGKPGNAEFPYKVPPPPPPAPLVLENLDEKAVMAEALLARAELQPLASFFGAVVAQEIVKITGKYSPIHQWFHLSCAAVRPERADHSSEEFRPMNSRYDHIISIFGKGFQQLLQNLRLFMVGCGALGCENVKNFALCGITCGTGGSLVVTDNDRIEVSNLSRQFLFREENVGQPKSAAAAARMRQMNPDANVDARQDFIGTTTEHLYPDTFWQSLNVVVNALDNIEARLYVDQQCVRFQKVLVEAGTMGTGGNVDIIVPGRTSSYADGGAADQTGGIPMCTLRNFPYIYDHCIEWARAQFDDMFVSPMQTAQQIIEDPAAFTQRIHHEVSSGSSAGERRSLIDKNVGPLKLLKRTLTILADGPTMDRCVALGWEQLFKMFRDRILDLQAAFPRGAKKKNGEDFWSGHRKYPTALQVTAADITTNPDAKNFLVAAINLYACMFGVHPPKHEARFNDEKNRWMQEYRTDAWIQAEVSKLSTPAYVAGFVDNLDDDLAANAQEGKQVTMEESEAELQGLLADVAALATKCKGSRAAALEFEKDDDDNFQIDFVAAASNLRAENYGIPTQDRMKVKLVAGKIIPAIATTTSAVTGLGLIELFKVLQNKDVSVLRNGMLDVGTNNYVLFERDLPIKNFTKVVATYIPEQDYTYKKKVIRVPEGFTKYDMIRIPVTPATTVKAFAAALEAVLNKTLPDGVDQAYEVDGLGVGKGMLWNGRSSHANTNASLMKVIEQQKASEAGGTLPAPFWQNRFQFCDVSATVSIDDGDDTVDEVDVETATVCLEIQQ

[3] = molecular target: AMP-activated protein kinase, AMPK (Homo sapiens) (UniProt P54646+O43741+P54619+Q9UGJ0+Q9Y478+Q13131+Q9UGI9); assay: AMP-dependent Kinase enzyme assay. An in vitro enzyme assay that detects ADP turnover that is directly proportional to AMPK activity. This uses naive AMPK that is activated during the assay with MK-8722; type: functional; details: 30 µM
[4] = molecular target: Sialic acid-binding Ig-like lectin 9 (Homo sapiens) (UniProt Q9Y336); assay: Hs-Siglec9 ALPHAscreen SOP 20170721; details: 10 µM
Trypanosoma cruzi = assay: Trypanosoma cruzi phosphomannomutase and mannose-1-phosphate guanylyltransferase assay; type: functional; details: 10 µM
[5] = molecular target: T2, Arginase-2, mitochondrial (Homo sapiens) (UniProt P78540); assay: in vitro enzyme assay to detect the production of urea directly proportional to the activity of Arginase II; type: functional; details: 33.3 µM; further: in the data most compounds retested in dose-response had high values
T2 sequence (whole entry): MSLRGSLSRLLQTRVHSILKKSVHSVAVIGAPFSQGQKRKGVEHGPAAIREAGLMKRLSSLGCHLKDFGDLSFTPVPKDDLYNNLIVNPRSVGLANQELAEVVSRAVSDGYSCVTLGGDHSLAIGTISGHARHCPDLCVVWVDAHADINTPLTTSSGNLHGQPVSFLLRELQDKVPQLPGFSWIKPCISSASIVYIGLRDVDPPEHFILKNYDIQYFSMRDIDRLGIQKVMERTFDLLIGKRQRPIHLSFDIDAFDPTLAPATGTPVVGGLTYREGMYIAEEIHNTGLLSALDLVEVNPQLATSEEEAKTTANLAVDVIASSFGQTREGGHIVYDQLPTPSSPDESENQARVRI

[6] = molecular target: T3, Proteasome subunit beta (Trypanosoma cruzi) (UniProt O96673); assay: Trypanosoma cruzi proteasome chymotrypsin-like activity (TcProtChymo) assay.; further: in the data most compounds retested in dose-response had high values; type: functional; details: 9.37 µM
T3 sequence (whole entry): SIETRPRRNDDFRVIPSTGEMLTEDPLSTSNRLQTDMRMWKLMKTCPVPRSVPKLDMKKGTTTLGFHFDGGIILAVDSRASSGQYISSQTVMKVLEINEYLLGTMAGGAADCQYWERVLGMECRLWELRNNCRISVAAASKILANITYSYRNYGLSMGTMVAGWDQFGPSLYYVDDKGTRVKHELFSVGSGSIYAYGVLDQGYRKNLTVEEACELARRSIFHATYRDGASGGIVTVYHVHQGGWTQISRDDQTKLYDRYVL

Homo sapiens = organism: Homo sapiens; assay: To identify inhibition of the IFN signalling (Jak-Stat) pathway via expression of an eGFP reporter gene under the control of an IFN-stimulated response element (ISRE) containing MxA promoter.; type: functional; details: 30 µM
[7] = molecular target: T4, Tyrosyl-tRNA synthetase, putative (Trypanosoma cruzi (strain CL Brener)) (UniProt Q4DSP6); assay: Trypanosoma cruzi tyrosyl tRNA synthetase (TcYRS) _High Tyrosine SOP; type: functional; details: 30 µM; further: in the data most compounds retested in dose-response had high values
T4 sequence (whole entry): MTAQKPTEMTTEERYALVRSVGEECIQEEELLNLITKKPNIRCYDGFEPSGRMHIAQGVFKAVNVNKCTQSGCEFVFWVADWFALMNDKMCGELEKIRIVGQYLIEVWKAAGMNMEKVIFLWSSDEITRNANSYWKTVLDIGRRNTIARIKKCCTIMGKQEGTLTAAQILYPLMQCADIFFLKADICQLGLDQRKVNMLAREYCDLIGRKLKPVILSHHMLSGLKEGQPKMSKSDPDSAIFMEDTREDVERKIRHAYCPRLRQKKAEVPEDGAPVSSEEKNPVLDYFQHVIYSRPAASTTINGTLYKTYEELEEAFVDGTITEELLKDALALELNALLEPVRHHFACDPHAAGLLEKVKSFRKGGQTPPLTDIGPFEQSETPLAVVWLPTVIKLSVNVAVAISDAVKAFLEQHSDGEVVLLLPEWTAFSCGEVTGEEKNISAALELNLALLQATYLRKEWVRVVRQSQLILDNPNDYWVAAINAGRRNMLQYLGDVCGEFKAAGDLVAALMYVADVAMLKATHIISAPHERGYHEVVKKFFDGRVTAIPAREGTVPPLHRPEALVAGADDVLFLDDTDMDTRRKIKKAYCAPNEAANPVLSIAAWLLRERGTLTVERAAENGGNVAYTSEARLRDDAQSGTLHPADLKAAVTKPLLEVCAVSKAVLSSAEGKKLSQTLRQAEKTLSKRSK

[8] = molecular target: T4, Tyrosyl-tRNA synthetase, putative (Trypanosoma cruzi (strain CL Brener)); assay: Trypanosoma cruzi tyrosyl tRNA synthetase (TcYRS) SOP; type: functional; details: 30 µM
[9] = molecular target: Chromo domain-containing protein 1 (Saccharomyces cerevisiae (strain ATCC 204508 / S288c) (Baker's yeast)) (UniProt P32657); assay: ScCHD-1 Enzyme Inhibition Assay; type: functional; details: 30 µM; further: in the data most compounds retested in dose-response had high values
Sequence of Chromo domain-containing protein 1 (Saccharomyces cerevisiae (strain ATCC 204508 / S288c) (Baker's yeast)) (P32657 whole entry, the tested form may be a part): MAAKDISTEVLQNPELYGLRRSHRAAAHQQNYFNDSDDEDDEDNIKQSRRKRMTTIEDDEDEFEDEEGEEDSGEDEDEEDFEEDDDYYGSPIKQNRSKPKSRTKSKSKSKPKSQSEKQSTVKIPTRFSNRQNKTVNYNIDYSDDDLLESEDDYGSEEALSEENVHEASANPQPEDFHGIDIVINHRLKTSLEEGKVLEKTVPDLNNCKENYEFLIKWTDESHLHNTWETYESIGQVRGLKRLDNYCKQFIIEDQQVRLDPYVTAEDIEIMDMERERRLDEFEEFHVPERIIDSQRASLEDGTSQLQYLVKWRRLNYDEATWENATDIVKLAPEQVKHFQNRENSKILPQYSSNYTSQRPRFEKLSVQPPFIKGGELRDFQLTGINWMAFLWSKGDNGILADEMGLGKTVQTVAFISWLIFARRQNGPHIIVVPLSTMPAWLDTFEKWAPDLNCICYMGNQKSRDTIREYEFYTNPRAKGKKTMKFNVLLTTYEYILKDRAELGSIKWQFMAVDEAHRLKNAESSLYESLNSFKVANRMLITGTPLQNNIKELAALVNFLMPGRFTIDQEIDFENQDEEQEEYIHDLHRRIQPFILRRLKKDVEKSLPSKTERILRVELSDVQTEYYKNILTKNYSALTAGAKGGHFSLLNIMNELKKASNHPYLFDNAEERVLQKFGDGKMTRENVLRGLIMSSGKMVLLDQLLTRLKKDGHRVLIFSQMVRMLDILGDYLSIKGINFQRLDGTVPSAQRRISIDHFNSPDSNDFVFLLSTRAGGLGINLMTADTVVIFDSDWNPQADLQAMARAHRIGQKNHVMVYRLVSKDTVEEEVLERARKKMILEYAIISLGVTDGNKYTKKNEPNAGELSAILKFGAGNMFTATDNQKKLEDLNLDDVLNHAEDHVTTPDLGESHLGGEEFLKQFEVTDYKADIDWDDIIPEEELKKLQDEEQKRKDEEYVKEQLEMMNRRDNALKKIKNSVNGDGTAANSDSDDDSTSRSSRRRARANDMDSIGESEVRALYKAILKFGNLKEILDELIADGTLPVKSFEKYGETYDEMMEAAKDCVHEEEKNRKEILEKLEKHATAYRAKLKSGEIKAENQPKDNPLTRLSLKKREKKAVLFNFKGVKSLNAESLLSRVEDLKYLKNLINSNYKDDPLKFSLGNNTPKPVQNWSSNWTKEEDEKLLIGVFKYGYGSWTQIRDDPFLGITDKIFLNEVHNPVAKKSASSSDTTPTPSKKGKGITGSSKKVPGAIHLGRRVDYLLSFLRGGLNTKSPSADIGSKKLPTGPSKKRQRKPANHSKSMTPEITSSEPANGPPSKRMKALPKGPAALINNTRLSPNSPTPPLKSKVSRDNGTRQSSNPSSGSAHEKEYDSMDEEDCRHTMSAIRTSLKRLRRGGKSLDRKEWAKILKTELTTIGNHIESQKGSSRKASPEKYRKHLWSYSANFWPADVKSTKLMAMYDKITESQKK

Sequence of Sialic acid-binding Ig-like lectin 9 (Homo sapiens) (Q9Y336 whole entry): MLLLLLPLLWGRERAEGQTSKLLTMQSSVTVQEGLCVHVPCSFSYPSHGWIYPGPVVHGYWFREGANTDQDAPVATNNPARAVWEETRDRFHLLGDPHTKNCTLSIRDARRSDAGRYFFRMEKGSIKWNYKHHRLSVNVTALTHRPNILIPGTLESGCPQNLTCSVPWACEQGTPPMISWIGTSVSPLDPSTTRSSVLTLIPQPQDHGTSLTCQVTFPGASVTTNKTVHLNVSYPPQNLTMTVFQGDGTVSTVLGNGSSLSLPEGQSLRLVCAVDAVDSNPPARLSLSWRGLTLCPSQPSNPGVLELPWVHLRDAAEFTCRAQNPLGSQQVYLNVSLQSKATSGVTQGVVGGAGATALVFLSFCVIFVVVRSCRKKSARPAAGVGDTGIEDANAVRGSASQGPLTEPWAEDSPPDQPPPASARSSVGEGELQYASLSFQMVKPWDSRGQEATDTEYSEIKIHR
Sequence of Protein translocase subunit SecA (Escherichia coli (strain K12)) (P10408 whole entry): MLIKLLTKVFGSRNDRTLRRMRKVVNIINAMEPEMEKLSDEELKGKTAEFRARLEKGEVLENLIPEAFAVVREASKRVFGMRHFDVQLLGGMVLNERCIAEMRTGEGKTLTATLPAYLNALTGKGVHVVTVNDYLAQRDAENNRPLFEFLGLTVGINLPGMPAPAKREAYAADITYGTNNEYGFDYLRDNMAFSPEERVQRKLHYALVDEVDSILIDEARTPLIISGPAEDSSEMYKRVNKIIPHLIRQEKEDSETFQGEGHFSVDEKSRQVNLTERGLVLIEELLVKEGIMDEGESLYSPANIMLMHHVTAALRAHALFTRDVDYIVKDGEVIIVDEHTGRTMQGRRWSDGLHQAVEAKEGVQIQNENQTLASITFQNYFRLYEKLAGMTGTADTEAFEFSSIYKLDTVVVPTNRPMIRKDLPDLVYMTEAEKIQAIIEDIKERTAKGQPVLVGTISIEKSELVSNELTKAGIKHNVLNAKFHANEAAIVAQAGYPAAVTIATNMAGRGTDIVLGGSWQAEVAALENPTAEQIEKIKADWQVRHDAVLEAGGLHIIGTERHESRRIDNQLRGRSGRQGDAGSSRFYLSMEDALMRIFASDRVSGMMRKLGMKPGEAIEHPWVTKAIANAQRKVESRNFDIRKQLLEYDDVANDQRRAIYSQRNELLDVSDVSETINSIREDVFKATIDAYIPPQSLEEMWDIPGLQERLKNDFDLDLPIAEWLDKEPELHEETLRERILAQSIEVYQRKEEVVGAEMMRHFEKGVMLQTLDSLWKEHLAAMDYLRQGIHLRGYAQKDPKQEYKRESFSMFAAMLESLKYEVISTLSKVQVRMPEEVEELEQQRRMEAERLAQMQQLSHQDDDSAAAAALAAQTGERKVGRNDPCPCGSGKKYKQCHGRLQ

SMILES | Percent Effect [1] | Percent Effect [2] | Percent Effect [3] | Percent Effect [4] | Percent Effect (Trypanosoma cruzi) | Percent Effect [5] | Percent Effect [6] | Percent Effect (Homo sapiens) | Percent Effect [7] | Percent Effect [8] | Percent Effect [9]
CCOc1nnc(CN2CCC(N(C)Cc3noc(C)n3)C2)s1 (stereo not given) | -0.236% | 13.2% | -4.92% | -14.9% | -9.06% | 5.04% | 12.4% | 11.4% | 7.39% | 6.17% | -8.06%
N#Cc1cccnc1NCc1cccnc1N1CCC(C(N)=O)CC1 | -4.85% | 8.11% | -4.32% | 8.48% | 0.293% | -0.744% | 12.3% | 3.17% | 3.23% | 13.6% | 1.32%
Cc1nc(C)n(C2CCCN(C(=O)c3ccccc3C)C2)n1 (stereo not given) | -0.244% | 18.2% | -0.257% | -8.82% | -0.881% | 7.37% | 12.5% | 12.5% | 7.62% | 11.8% | -10%
O=C(NCCCOCC1CCCO1)c1cccnc1N1CCCC1 (stereo not given) | -2.67% | 5.41% | 4.06% | -10.2% | -2.93% | 0.833% | 14.3% | -4.98% | 9.9% | -3.66% | 6.21%
COCC(=O)N1CC[C@@H]2CN(Cc3cccc(Cl)c3)S(=O)(=O)[C@@H]2CC1 | -3.3% | 10.7% | -2.58% | -5.34% | -6.18% | -55% | 9.74% | 5.42% | -3.12% | 12.5% | -5.91%
Cc1ccc(CN2CC(C(=O)N3CCCC3)C3(CCOCC3)C2)s1 (stereo not given) | 0.462% | 0% | 0.717% | 0.63% | -5.41% | -54.3% | 2.05% | 5.33% | 2.08% | 0% | -4.71%
Cc1noc(Cl)c1CCC(=O)N1CCCCC1Cn1cccn1 (stereo not given) | -5.73% | 5.26% | 1.98% | -0.589% | 1.85% | -2.37% | 9.3% | -6.24% | 3.19% | 5.2% | -7.11%
Cc1csc(C2CCCN(C(=O)c3cnc[nH]3)C2)n1 (stereo not given) | -3.16% | 10.8% | -8.22% | 15.3% | 3.11% | -4.41% | 3.42% | 32.5% | 5.42% | 18.5% | -10.5%
CN(C)c1ncnc2c1CCN(CC1CCOC1)CC2 (stereo not given) | -2.84% | 8.11% | 4.65% | -0.235% | -3.42% | -2.87% | 18.6% | -8.93% | 3.24% | 15.4% | 0.421%
COC(=O)C(C)(C)NC(=O)C1CC(=O)N(C)C1 (stereo not given) | -1.38% | -2.74% | -4.39% | 9.64% | 2.78% | -0.798% | 3.17% | -3.68% | -1.04% | 8.64% | 4.14%
Cc1nnc(N2CCOC(Cn3cccn3)C2)c(C#N)c1C (stereo not given) | -1.71% | -5.26% | -36.6% | 1.01% | 2.26% | 4.21% | -0.334% | -3.56% | 2.45% | 0% | -0.172%
CN(C)CCN1CCOCC2(C1)CN(Cc1ccsc1)CCO2 (stereo not given) | -4.22% | 5.33% | 14.3% | 0.643% | -2.56% | 4.89% | 4.67% | -0.367% | 4.25% | 8.97% | -3.51%
Cc1ccc(C(=O)NS(=O)(=O)c2cc(Cl)ccc2Cl)c(=O)[nH]1 | -2.59% | 5.41% | -4.48% | 13.3% | 4.18% | -2.4% | 4.67% | 32% | 5.94% | 23.2% | -3.61%
CCCc1n[nH]c(C2CN(C(=O)c3ccco3)CCO2)n1 (stereo not given) | -3.05% | 0% | 2.64% | -8.28% | -1.03% | 2.52% | 8.71% | -11.3% | 0.493% | -1.24% | 13.1%
Cc1nn(C)c(C)c1C1CCCN1CC(=O)NC(C1CC1)C1CC1 (stereo not given) | -3.47% | 10.8% | -8.63% | 11.2% | 4.25% | -4.01% | -3.06% | 4.1% | 5.42% | 11.1% | -9.75%
c1ccc(CCCN2CC(n3cccn3)C2)cc1 | 0.15% | 2.7% | -2.18% | -4.46% | 5.48% | -2.03% | 14.7% | 25.9% | 7.92% | 23.2% | -5.99%
COc1ccc(CN(C)C(=O)CCC(=O)c2cccs2)c(OC)c1OC | -2.26% | -2.74% | -1.79% | 9.32% | 2.78% | -6.39% | 10.7% | 18.4% | 9.38% | 21% | 2.3%
Cc1nn(C)c(Cl)c1C1CCCN1C(=O)c1nccnc1N (stereo not given) | -2.73% | 16.2% | -10.8% | -6.66% | -3.3% | 0.802% | 12.4% | 1.8% | 7.39% | 18.5% | -6.71%
CO[C@H]1CN(C(=O)c2ccc3oc(C)cc3c2)CC[C@@]12CCCO2 | -0.467% | 1.35% | 11.4% | 2.79% | 0.593% | -0.696% | 5.77% | -10.3% | 0% | -1.3% | -11.8%
O=C(c1cccnc1)N1CCC2(CC1)CCN(c1ccsc1)C2=O | -4.05% | -2.6% | 1.54% | -7.82% | -1.28% | -4.52% | 12% | -7.6% | -5.29% | -6.41% | 0.0389%

— ChEMBL document CHEMBL3988442, “University of Dundee, Small-Polar-MMV Screening Library” (2021)
